# Assay results reported in PubChem BioAssay (NCATS).
# Values without a mark were called inactive. Results filed as inconclusive are left out. Where a call stands in place of a potency, no number is given. The source made the active and inactive calls. Calls come from the whole dose curve; as a rule, active = well fitted curve in the direction sought with a large enough effect; inconclusive = small, poorly fitted or top-dose-only effect, or another doubt; inactive = no such curve, though single readings can be large; an effect the other way counts as inactive or inconclusive.
# Assays:
# [1] = test system: Zika virus NS2B-NS3 protease (linked construct); experiment: Primary screen NINDS Rhodamine qHTS for Zika virus inhibitors (AID 1347160); note: nearly all actives have a fitted effect of over 55% in size
# Outline: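 Percent inhibition, normalized to uninhibited and enzyme-free controls, is fitted to a 4-parameter Hill equation. Fluorescence change comes from a 15-min cleavage of 1.5 microM bis-peptide Rhodamine110 substrate by 25 nM linked NS2B-NS3 at room temperature.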
# [2] = target: Calcium and integrin-binding protein 1 (Homo sapiens) (UniProt Q99828); experiment: Primary qHTS for Identification of Calcium Integrin Binding Protein 1 (CIB1) Competitor (AID 1508620);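 note: GST tagged CIB1 binding a fluorescein labelled alphaIIb integrin peptide tracer; top concentration of the series differs between compounds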
# Outline: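 Fluorescence polarization competition: CIB1-GST (1 uM final) preincubated with compound 15 min at room temperature, then FITC-labeled alphaIIb peptide (100 nM final) added for another 15 min. Polarization read at Ex 480/Em 540.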
# [3] = target: Glutathione peroxidase 1 (Homo sapiens) (UniProt P07203); experiment: Primary qHTS Assay for Inhibitors of Recombinant Selenoprotein Glutathione Peroxidase 1 (GPX1) (AID 1845191); note: nearly all actives have a fitted effect of over 65% in size
# Outline: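 Recombinant GPX1 (10 nM final) was preincubated with compound for 30 min at room temperature, then reacted with 1 mM GSH, 0.5 mM CHP, 0.5 mM NADPH and 100 nM glutathione reductase; NADPH fluorescence (340/450 nm) was read at 0 and 15 min.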
# [4] = target: Phospholipid hydroperoxide glutathione peroxidase GPX4 (Homo sapiens) (UniProt P36969); experiment: Primary qHTS Assay for Inhibitors of Recombinant Selenoprotein Glutathione Peroxidase 4 (GPX4) (AID 1845192); note: nearly all actives have a fitted effect of over 65% in size
# Outline: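 GR-coupled readout: 100 nM GR, 1 mM GSH, 0.5 mM NADPH; NADPH fluorescence (ex 340/em 450 nm) read at t=0 and after 15 min RT. GPX4 200 nM, preincubated 30 min with compound; substrate 0.5 mM CHP.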
# [5] = target: Luciferin 4-monooxygenase (Photinus pyralis) (UniProt P08659); experiment: Primary firefly luciferase (FLuc) qHTS assay for identification of artifact compounds. (AID 1845220); conditions: outcome: dose series up to 54.1 µM unless noted; note: nearly all actives have a fitted effect of over 60% in size
# Outline: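 In this counter-screen for luciferase artifacts, test compounds met substrate (10 uM each luciferin and ATP) before 10 nM enzyme started the reaction. Light output was measured 5 min later.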
# [6] = Primary fluorescence-based thiol-reactive (MSTI) qHTS assay for identification of artifact compounds. (AID 1845221); note: nearly all actives have a fitted effect of over 65% in size; note: potency is the fitted concentration of half-maximal effect
# Outline: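 Probe: MSTI 4 uM, PBS pH 7.4, 2% DMSO. Incubation 1 h, RT, light-protected. Readout fluorescence 525/598 nm.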
# [7] = test system: Nanoluciferase (engineered Oplophorus gracilirostris luciferase); experiment: Primary Nanoluciferase (NLuc) qHTS assay for identification of artifact compounds. (AID 1845222);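 note: NLuc secreted into diluted conditioned medium of S16 cells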
# Outline: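 Using secreted nanoluciferase in S16 culture medium (0.22 um filtered, 1:55 dilution), compounds were preincubated 15 min at RT. Signal was generated with Nano-Glo reagent (1:100) over 5 min.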
# [8] = Primary redox qHTS assay for identification of artifact compounds. (AID 1845223)
# Outline: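 Amplex Red (25 uM) and HRP (250 mU/mL) in HBSS, with compounds for 15 min, then 250 uM DTT for 30 min, room temperature, dark. Fluorescence 525/598 nm read; normalized to DMSO and 10 uM DA3003; Hill fit.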
# CRL-7250 = normal cell line; experiment: Cytotoxic Profiling of Annotated Libraries Using Quantitative High-Throughput Screening (AID 1296008); conditions: Five cell lines viability, CellTiter-Glo ATP luminescence, 48-72 h; max response: stronger effect = lower value; note: nearly all actives have a fitted effect of over 60% in size; note: potency is the fitted concentration of half-maximal effect
# Outline: (§1)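 Compounds were pin-transferred onto cells and incubated 48 or 72 hr at 37 degree Celsius, 95% humidity. CellTiter-Glo was added, plates sat 10 min at room temperature, then ATP-coupled luminescence was imaged as the viability read-out.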
# KB-3-1 = experiment: as above; conditions: Five cell lines viability, CellTiter-Glo ATP luminescence, 48-72 h; max response: stronger effect = lower value
# Outline: as §1
# C33A = experiment: Primary qHTS to identify gynecologic anti-cancer compounds using libraries of approved drugs and bioactive compounds (AID 1345084); conditions: Gynecologic cancer cell panel viability, ATPlite luminescence, 48 h; series mostly up to 57.5 µM; note: nearly all actives have a fitted effect of over 55% in size; note: potency is the fitted concentration of half-maximal effect
# Outline: (§2)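 Cell viability after 48 h drug treatment, ATPlite luminescence readout; five doses.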
# CAOV3 = experiment: as above; conditions: Gynecologic cancer cell panel viability, ATPlite luminescence, 48 h; series mostly up to 57.5 µM
# Outline: as §2
# CASKI = experiment: as above; conditions: Gynecologic cancer cell panel viability, ATPlite luminescence, 48 h; series mostly up to 57.5 µM
# Outline: as §2
# Es-2 = experiment: as above; conditions: Gynecologic cancer cell panel viability, ATPlite luminescence, 48 h; series mostly up to 57.5 µM
# Outline: as §2
# Hek293T = experiment: as above; conditions: Gynecologic cancer cell panel viability, ATPlite luminescence, 48 h, control line for the selectivity index; series mostly up to 57.5 µM
# Outline: as §2
# JEG-3 = experiment: as above; conditions: Gynecologic cancer cell panel viability, ATPlite luminescence, 48 h; series mostly up to 57.5 µM
# Outline: as §2
# OV90 = experiment: as above; conditions: Gynecologic cancer cell panel viability, ATPlite luminescence, 48 h; series mostly up to 57.5 µM
# Outline: as §2
# PA-1 = experiment: as above; conditions: Gynecologic cancer cell panel viability, ATPlite luminescence, 48 h; series mostly up to 57.5 µM
# Outline: as §2
# Tov-21-G = experiment: as above; conditions: Gynecologic cancer cell panel viability, ATPlite luminescence, 48 h; series mostly up to 57.5 µM
# Outline: as §2
# Tov112D = experiment: as above; conditions: Gynecologic cancer cell panel viability, ATPlite luminescence, 48 h; series mostly up to 57.5 µM
# Outline: as §2
# Chain of Glutathione peroxidase 1 (Homo sapiens) (P07203 whole entry, looked up): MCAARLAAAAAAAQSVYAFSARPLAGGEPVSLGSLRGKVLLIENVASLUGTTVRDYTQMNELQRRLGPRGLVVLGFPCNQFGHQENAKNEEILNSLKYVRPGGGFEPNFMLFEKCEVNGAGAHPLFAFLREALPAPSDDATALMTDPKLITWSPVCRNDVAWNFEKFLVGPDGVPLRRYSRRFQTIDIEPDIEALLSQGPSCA
# Chain of Phospholipid hydroperoxide glutathione peroxidase GPX4 (Homo sapiens) (P36969 whole entry, looked up): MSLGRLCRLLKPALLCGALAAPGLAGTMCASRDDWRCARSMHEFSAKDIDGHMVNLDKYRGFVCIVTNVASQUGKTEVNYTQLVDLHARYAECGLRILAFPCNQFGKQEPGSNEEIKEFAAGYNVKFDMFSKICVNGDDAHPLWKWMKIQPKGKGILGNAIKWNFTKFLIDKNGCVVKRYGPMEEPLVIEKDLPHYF
# Chain of Calcium and integrin-binding protein 1 (Homo sapiens) (Q99828 whole entry, looked up): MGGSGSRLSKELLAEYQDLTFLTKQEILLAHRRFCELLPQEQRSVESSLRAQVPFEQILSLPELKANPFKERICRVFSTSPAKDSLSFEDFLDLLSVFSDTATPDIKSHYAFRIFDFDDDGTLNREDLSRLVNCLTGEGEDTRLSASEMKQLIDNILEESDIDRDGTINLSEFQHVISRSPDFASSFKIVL
compound,measurement,setting,value
C[C@]12CC[C@H](O)C[C@@H]1CC[C@@H]1[C@@H]2CC[C@]2(C)C(=O)CC[C@@H]12,Potency,[1],inactive
same,Potency,[2],inactive
same,Potency,[3],inactive
same,Potency,[4],inactive
same,outcome,[5],inactive
same,Potency,[6],inactive
same,Potency,[7],inactive
same,Potency,[8],inactive
same,max response,CRL-7250,-5.26%
same,outcome,KB-3-1,inactive
same,Potency,C33A,inactive
same,Potency,CAOV3,inactive
same,Potency,CASKI,inactive
same,Potency,Es-2,inactive
same,Potency,Hek293T,inactive
same,Potency,JEG-3,inactive
same,Potency,OV90,inactive
same,Potency,PA-1,inactive
same,Potency,Tov-21-G,inactive
same,Potency,Tov112D,inactive
CCCCCn1cc(C(=O)Oc2cccc3cccnc23)c2ccccc21,Potency,[1],inactive
same,Potency,[2],inactive
same,Potency,[3],inactive
same,Potency,[4],inactive
same,outcome,[5],inactive
same,Potency,[6],inactive
same,Potency,[7],inactive
same,Potency,[8],inactive
same,outcome,CRL-7250,inactive
same,max response,KB-3-1,-8.4%
same,Potency,C33A,inactive
same,Potency,CAOV3,inactive
same,Potency,CASKI,inactive
same,Potency,Es-2,inactive
same,Potency,Hek293T,inactive
same,Potency,JEG-3,inactive
same,Potency,OV90,inactive
same,Potency,PA-1,inactive
same,Potency,Tov-21-G,inactive
same,Potency,Tov112D,inactive
CCOc1ccc(Oc2ccc(OCc3cc(F)ccc3F)cc2)c(N)c1,Potency,[1],inactive
same,Potency,[2],inactive
same,Potency,[3],inactive
same,outcome,[5],inactive
same,Potency,[6],8440 nM (active)
same,Potency,[7],inactive
same,Potency,[8],inactive
same,outcome,CRL-7250,inactive
same,max response,KB-3-1,-0.382%
same,Potency,C33A,inactive
same,Potency,CAOV3,inactive
same,Potency,CASKI,inactive
same,Potency,Es-2,inactive
same,Potency,Hek293T,inactive
same,Potency,JEG-3,inactive
same,Potency,OV90,inactive
same,Potency,PA-1,inactive
same,Potency,Tov-21-G,inactive
same,Potency,Tov112D,inactive
Cc1c(N[C@@H](c2nnc(-c3ccc(C#N)cc3)o2)[C@H](C)O)ccc(C#N)c1Cl,Potency,[1],inactive
same,Potency,[2],inactive
same,Potency,[3],inactive
same,Potency,[4],inactive
same,outcome,[5],inactive
same,Potency,[6],inactive
same,Potency,[7],inactive
same,Potency,[8],inactive
same,outcome,CRL-7250,inactive
same,max response,KB-3-1,-17.4%
same,Potency,C33A,inactive
same,Potency,CAOV3,inactive
same,Potency,CASKI,inactive
same,Potency,Es-2,inactive
same,Potency,Hek293T,inactive
same,Potency,JEG-3,inactive
same,Potency,OV90,inactive
same,Potency,PA-1,inactive
same,Potency,Tov-21-G,inactive
same,Potency,Tov112D,inactive
CC(=O)O[C@H]1C[C@]2(O)[C@@H]3CC[C@@H]4C[C@@H](O)CC[C@]4(C)[C@H]3CC[C@]2(C)[C@H]1c1ccc(=O)oc1,Potency,[1],inactive
same,Potency,[3],inactive
same,Potency,[4],inactive
same,outcome,[5],inactive
same,Potency,[6],inactive
same,Potency,[7],inactive
same,Potency,[8],inactive
same,Potency,CRL-7250,51.7 nM (active)
same,Potency,KB-3-1,58 nM (active)
same,Potency,C33A,28.2 nM (active)
same,Potency,CAOV3,158 nM (active)
same,Potency,CASKI,398 nM (active)
same,Potency,Es-2,100 nM (active)
same,Potency,Hek293T,89.1 nM (active)
same,Potency,JEG-3,316 nM (active)
same,Potency,PA-1,100 nM (active)
same,Potency,Tov-21-G,89.1 nM (active)
C[C@]12CC[C@H](O)C[C@@H]1CC[C@@H]1[C@@H]2CC[C@]2(C)[C@@H](C3=CC(=O)OC3)CC[C@]12O,Potency,[1],inactive
same,Potency,[2],inactive
same,Potency,[3],inactive
same,outcome,[5],inactive
same,Potency,[6],inactive
same,Potency,[7],inactive
same,Potency,[8],inactive
same,Potency,CRL-7250,4530 nM (active)
same,Potency,C33A,7940 nM (active)
same,Potency,CASKI,inactive
same,Potency,Es-2,8910 nM (active)
same,Potency,JEG-3,inactive
same,Potency,OV90,inactive
COC(=O)C12C(=O)C(C)(O)C(=O)C1(C)C(C)=CC1C34CCC(OC3=O)C(C)(C)C4CCC12C (stereo not drawn),Potency,[1],inactive
same,Potency,[2],inactive
same,Potency,[3],inactive
same,Potency,[4],inactive
same,Potency,[7],inactive
same,Potency,[8],inactive
same,max response,CRL-7250,-8.47%
same,max response,KB-3-1,-12.2%
same,Potency,C33A,inactive
same,Potency,CAOV3,inactive
same,Potency,CASKI,inactive
same,Potency,Es-2,inactive
same,Potency,Hek293T,inactive
same,Potency,JEG-3,inactive
same,Potency,OV90,inactive
same,Potency,PA-1,inactive
same,Potency,Tov-21-G,inactive
same,Potency,Tov112D,inactive
CN1CCC2=C(C1)c1ccccc1Cc1ccccc12,Potency,[1],inactive
same,Potency,[2],inactive
same,Potency,[3],inactive
same,Potency,[4],inactive
same,Potency,[6],inactive
same,Potency,[7],inactive
same,Potency,[8],inactive
same,outcome,CRL-7250,inactive
same,max response,KB-3-1,-19%
same,Potency,C33A,inactive
same,Potency,CAOV3,inactive
same,Potency,CASKI,inactive
same,Potency,Es-2,inactive
same,Potency,Hek293T,inactive
same,Potency,JEG-3,inactive
same,Potency,OV90,inactive
same,Potency,PA-1,inactive
same,Potency,Tov-21-G,inactive
same,Potency,Tov112D,inactive
CCCN(CCC)[C@@H]1CCc2ccc3[nH]c(C#N)cc3c2C1,Potency,[1],inactive
same,Potency,[2],inactive
same,Potency,[3],inactive
same,Potency,[4],inactive
same,Potency,[6],inactive
same,Potency,[7],inactive
same,Potency,[8],inactive
same,outcome,CRL-7250,inactive
same,outcome,KB-3-1,inactive
same,Potency,C33A,inactive
same,Potency,CAOV3,inactive
same,Potency,CASKI,inactive
same,Potency,Es-2,inactive
same,Potency,Hek293T,inactive
same,Potency,JEG-3,inactive
same,Potency,OV90,inactive
same,Potency,PA-1,inactive
same,Potency,Tov-21-G,inactive
same,Potency,Tov112D,inactive
CCN1C[C@]2(COC)CC[C@H](O)[C@@]34C5C[C@@H]6[C@@H](OC)C[C@@](OC(C)=O)(C5[C@@H]6OC(C)=O)[C@H]([C@H](OC)C23)[C@@H]14 (stereo partly drawn),Potency,[1],inactive
same,Potency,[2],inactive
same,Potency,[3],inactive
same,Potency,[4],inactive
same,outcome,[5],inactive
same,Potency,[6],inactive
same,Potency,[7],inactive
same,Potency,[8],inactive
same,max response,CRL-7250,0.922%
same,max response,KB-3-1,-0.111%
same,Potency,C33A,inactive
same,Potency,CAOV3,inactive
same,Potency,CASKI,inactive
same,Potency,Es-2,inactive
same,Potency,Hek293T,inactive
same,Potency,JEG-3,inactive
same,Potency,OV90,inactive
same,Potency,PA-1,inactive
same,Potency,Tov-21-G,inactive
same,Potency,Tov112D,inactive
CC12CCC3C(C1)c1c(cc(O)c(C(=O)c4ccccc4)c1OC3(C)C)O2 (stereo not drawn),Potency,[1],inactive
same,Potency,[2],inactive
same,Potency,[4],inactive
same,outcome,[5],inactive
same,Potency,[6],inactive
same,Potency,[7],inactive
same,outcome,CRL-7250,inactive
same,max response,KB-3-1,-6.92%
same,Potency,C33A,inactive
same,Potency,CAOV3,inactive
same,Potency,CASKI,inactive
same,Potency,Es-2,inactive
same,Potency,Hek293T,inactive
same,Potency,JEG-3,inactive
same,Potency,OV90,inactive
same,Potency,PA-1,inactive
same,Potency,Tov-21-G,inactive
same,Potency,Tov112D,inactive
